Data as given in PubChem BioAssay (NCI).
About 83,000 compounds went through this panel and 20% of them were active in at least one assay; those are over-represented in the sample as a whole.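 In brief: 96-well plates, 48 h treatment, single concentration, percent growth endpoint.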 Values without a mark were called inactive. Activity calls are given as the source filed them. The calls were made as follows: active = growth percent below 10; inactive = the rest.

Legend:
Test in all cases: NCI-60 one-dose screen, 48 h (100 = growth as untreated, 0 = no growth, -100 = all killed)
[1] = test system: DU-145 prostate; conditions: 10 µM unless noted
[2] = test system: K-562 leukemia; conditions: 10 µM unless noted
[3] = test system: MALME-3M melanoma; conditions: 10 µM unless noted
[4] = test system: RXF 393 renal; conditions: 10 µM unless noted
[5] = test system: SF-268 CNS; conditions: 10 µM unless noted
[6] = test system: SF-295 CNS; conditions: 10 µM unless noted
[7] = test system: SF-539 CNS; conditions: 10 µM unless noted
[8] = test system: UACC-257 melanoma; conditions: 10 µM
[9] = test system: M14 melanoma; conditions: 10 µM unless noted
[10] = test system: HCT-15 colon; conditions: 10 µM unless noted
[11] = test system: HT29 colon; conditions: 10 µM unless noted
[12] = test system: SNB-75 CNS; conditions: 10 µM unless noted
[13] = test system: SNB-19 CNS; conditions: 10 µM unless noted
[14] = test system: U251 CNS; conditions: 10 µM unless noted
[15] = test system: PC-3 prostate; conditions: 10 µM unless noted
[16] = test system: SK-MEL-5 melanoma; conditions: 10 µM unless noted
[17] = test system: UACC-62 melanoma; conditions: 10 µM unless noted
[18] = test system: LOX IMVI melanoma; conditions: 10 µM unless noted
[19] = test system: SK-MEL-28 melanoma; conditions: 10 µM unless noted
[20] = test system: MDA-MB-231 breast; conditions: 10 µM unless noted

| SMILES | growth [1] | growth [2] | growth [3] [%] | growth [4] [%] | growth [5] | growth [6] | growth [7] | growth [8] | growth [9] [%] | growth [10] [%] | growth [11] | growth [12] | growth [13] [%] | growth [14] | growth [15] | growth [16] | growth [17] [%] | growth [18] | growth [19] [%] | growth [20] [%] |
| --- | --- | --- | --- | --- | --- | --- | --- | --- | --- | --- | --- | --- | --- | --- | --- | --- | --- | --- | --- | --- |
| COc1cc(NS(C)(=O)=O)ccc1Nc1c2ccc([N+](=O)[O-])cc2nc2c(C)cccc12 | -13.1% (active) | 4.57% (active) | 14.4 | 10.4 | 7.28% (active) | -43.7% (active) | -13.7% (active) | 2.11% (active) | 22.6 | 12.4 | -0.0847% (active) | 5.27% (active) | 21.2 | 0.458% (active) | 8.53% (active) | -0.826% (active) | 16.2 | -3.95% (active) | 41.7 |  |
| Cc1cc(C(=O)CSc2nc3ccccc3c(=O)[nH]2)c(C)n1C | 102% | 110% | 87.5 |  | 110% | 81.9% | 90.2% |  | 112 | 104 | 96.6% | 118% | 95.5 | 96.2% | 83.9% | 98.4% | 90.5 | 94.7% | 121 | 90.4 |
| CC(C)(C)c1cn2cccc(C(=O)N3CCN(CC(=O)Nc4ccc(Cl)cc4C(=O)c4ccccc4Cl)CC3)c2n1 | 73.3% | 33.5% | 86.4 |  | 85.8% | -5.34% (active) | 51.4% |  | 48.5 | 47.5 | 22.2% | 78.4% | 73.2 | 43.4% | 17.6% | 12.5% | 57.6 |  | 89.8 | 73.5 |
| CCCCCCCCCCCCCCCCCCOc1cccc(CCOP(=O)(O)OCC[N+](C)(C)C)c1 | 95.9% | 116% | 101 |  | 68% | 87.2% | 95.1% |  | 93.4 | 87 | 73.7% | 83.1% | 83.6 | 67.7% | 2.55% (active) | 91.1% | 85.2 | 77.3% | 94.2 | 95.5 |
| CCN1C(=O)N(CC)C2Nn3c(s/c(=C4\C(=O)N(C5CCCC5)c5ccccc54)c3=O)=NC21 (centres undefined) | 43.6% | 22% | 70.9 |  | 59.5% | 60.6% | 37% |  | 91.9 | 51.2 | 21.3% |  | 79.2 | 58.9% |  | 34.8% | 61.9 | 64.5% | 73.4 | 58.1 |
| C#CCN1C(=O)/C(=c2\sc3n(c2=O)NC2C(N=3)N(CC)C(=O)N2CC)c2ccccc21 (centres undefined) | 41% | 3.27% (active) | 51.5 |  | 75.5% | 86.7% | 38.7% |  | 80.7 | 43.8 | 26.2% | 14.2% | 89.1 | 94.4% | 47.5% | 53% | 54.1 | 60.3% | 57.3 | 69.9 |
| OCc1c(-c2ccccc2)nc2sccn12 | 109% | 123% | 109 |  | 102% | 112% | 73.7% |  | 102 | 97.2 | 109% | 122% | 85.5 | 95.6% | 95.7% | 80.2% | 101 | 104% | 122 | 109 |
| CCCCCCCC/C=C\CCCCCCCCOc1ccccc1CCOP(=O)(O)OCC[N+](C)(C)C | 86.6% | 72.7% | 93 |  | 44.9% | 69.2% | 84.8% |  | 84.4 | 46.7 | 10.9% | 55.4% | 20.1 | 13.3% | 0.679% (active) | 69.5% | 54.2 | 60.6% | 89.1 | 73.9 |
| Cc1oc2nc[nH]c(=O)c2c1C(=O)/C=C/c1ccc(Cl)cc1 | 6.76% (active) | -63.2% (active) | 71 |  | 50.1% | 77% | 14.5% |  | 82.3 | 19.9 | 12.9% | -11.4% (active) | 42 | 24.3% |  | 37.5% | 18.2 | 8.44% (active) | 39.4 | 22.3 |
